# Source: PubChem
# M1 antagonist: antagonists of rat M1 muscarinic receptor | Muscarinic acetylcholine receptor M1 (Rattus norvegicus), P08482 | CHO-M1 cells, Fluo-4 calcium, ACh EC80 antagonist mode; stronger effect = lower value | B-score at 10 µM | hit rate 3.4% among 64,000;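 active = calcium fluorescence response, raw or row-and-column corrected B-score, differing from the plate sample mean either way at a set confidence level, mostly lower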
# M1 agonist: M1 muscarinic receptor agonists, primary screen, CHO-M1 cells, Fluo-4 calcium, agonist mode; Muscarinic acetylcholine receptor M1; Fluo-4 calcium fluorescence; stronger effect = higher value; B-score at 10 µM; hit rate 3% among 64,000;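 active = fluorescence rise, raw or as B-score row- and column-corrected plate score, outside the 99.7% band of its plate's samples, either direction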
# PLAP activator: PLAP enzyme activators, biochemical, luminescence, HTS; Alkaline phosphatase, placental type (Homo sapiens), P05187; purified PLAP enzyme, luminescent substrate read-out; stronger effect = higher value; activation fold at 20 µM; hit rate 1.2% among 96,000; AID 696, 2007; in the data active = activation fold above about 2
# Target sequence (P05187 whole entry, looked up): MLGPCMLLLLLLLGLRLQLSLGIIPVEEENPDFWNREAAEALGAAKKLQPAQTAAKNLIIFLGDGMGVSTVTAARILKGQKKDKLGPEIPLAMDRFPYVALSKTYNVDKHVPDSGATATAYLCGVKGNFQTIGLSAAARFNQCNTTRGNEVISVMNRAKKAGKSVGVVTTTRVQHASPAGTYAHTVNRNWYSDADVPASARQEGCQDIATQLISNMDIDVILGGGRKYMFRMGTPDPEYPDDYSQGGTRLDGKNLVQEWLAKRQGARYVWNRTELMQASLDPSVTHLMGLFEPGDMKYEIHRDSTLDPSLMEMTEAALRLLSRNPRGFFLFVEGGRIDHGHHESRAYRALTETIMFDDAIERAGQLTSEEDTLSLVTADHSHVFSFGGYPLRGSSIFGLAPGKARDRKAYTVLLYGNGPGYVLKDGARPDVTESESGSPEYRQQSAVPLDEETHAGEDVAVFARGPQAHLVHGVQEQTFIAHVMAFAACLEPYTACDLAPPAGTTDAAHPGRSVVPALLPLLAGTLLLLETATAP
# Cav3 T inh: Cav3.2 calcium influx blockers – cell-based, Fluo-4 calcium fluorescence, FDSS, MLSMR library, primary screen; Voltage-dependent T-type calcium channel subunit alpha-1H (Homo sapiens), O95180; Cav3.2-expressing cells; stronger effect = lower value; B-score at 10 µM; hit rate 4% among 100,000; AID 449739, 2010;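 active = single-dose well whose peak fluorescence ratio is a statistical outlier from its plate by either plate-standardised score or position-corrected B-score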
# An asterisk follows results filed as active; / = no result given; ! = not confirmed by another sample. The list is not random: actives were taken first. Their share in the collection is about 7.6%.
SMILES,M1 antagonist,M1 agonist,PLAP activator,Cav3 T inh
CCOc1ccc(OCCSc2nnnn2-c2ccccc2)cc1,/,/,0.8,-2.62
COC(=O)C1CCN(C(=O)c2cc(OC)c(OC)c(OC)c2)CC1,-0.796,-0.23,1.2,0.166
c1ccc(CN(CC2=NCCN2)c2ccccc2)cc1,-0.829,0.567,/,-2.79*!
CCOc1ccc(C)cc1S(=O)(=O)NC1CCCCC1,-2.09,-0.328,2.2*,-1.68
COc1ccc(C2=CSC3=C(C(=O)c4cccc(S(=O)(=O)N(C)C)c4)CCN23)cc1,/,/,2.9*,-0.826
Cc1cc(CN2CCOCC2)c(O)c(C2(C)CCCCC2)c1,1.42,1.23,0.9,1.38
O=C(NCCCN1CCCCCC1)C1CC(=O)N(CCc2ccccc2)C1 (centres undefined),0.867,-0.786,1.2,0.913
CCCC(c1nnnn1Cc1ccco1)N1CCC(C(N)=O)CC1 (centres undefined),-0.0109,0.109,1.1,-0.0412
CC1=C(C(=O)Nc2ccccc2)C(c2ccc(C)o2)n2c(s/c(=C/c3ccccc3)c2=O)=N1 (centres undefined),/,/,1.6,-3.16
CCN1C(=O)C(C)S/C1=N\S(=O)(=O)c1ccc(Cl)s1 (centres undefined),-0.122,-0.446,1,-1.99
Cc1nc(Nc2nc3ccccc3o2)nc2c1CCC2,-0.54,1.5,2.7*,0.0526
Cc1cccc(CSc2ncnc3nc[nH]c23)c1,1.56,-0.314,2.2*,/
C/C=C1\COC(C(=O)NCCCN2CCCC2=O)(C(F)(F)F)C=C1C=C(C)C (centres undefined),/,/,/,1.29
Cc1cc(NC(=O)c2ccco2)ccc1-n1cnnn1,/,/,1.1,0.675
CC(C)(C)c1nnc(NC(=O)NS(=O)(=O)c2ccccc2)s1,/,/,0.9,-0.0512
CCOCCCn1c(=N)c(C(=O)Nc2cc(C)on2)cc2c(=O)n3ccccc3nc21,-0.179,5.91*,/,/
CCOC(=O)C1=C(C)Nc2nc(=S)[nH]n2C1c1ccc(Cl)cc1 (centres undefined),/,/,1.3,0.0613
CC1=C(C(=O)Nc2ccccc2)C(c2ccc(C(C)C)cc2)N2C(=O)CSC2=N1 (centres undefined),/,/,0.8,-1.66
O=C(CSc1ncc(C(F)(F)F)cc1Cl)N1CCN(S(=O)(=O)c2ccc(Cl)cc2)CC1,/,/,1.5,/
COC(=O)C(C)(C(=O)OC)c1ccccc1[N+](=O)[O-],/,/,0.8,-0.587
Cc1ccc(CNC(=O)C(=O)NCC2OCCN2S(=O)(=O)c2cccs2)cc1 (centres undefined),/,/,/,-4.69*
CCc1ccccc1NC(=O)/C(=C/c1ccco1)c1ccccc1,/,/,0.7,-5.54*
CCC(C)(C)n1nnnc1C(c1cc2ccc(OC)cc2[nH]c1=O)N1CCc2ccccc2C1 (centres undefined),0.00959,-0.881,1.5,-3.72
C=CCn1c(Cc2nc3ccc(Cl)cc3[nH]2)n[nH]c1=S,/,/,2.4*,0.81
COc1cccc2[nH]c3c(N4CCN(Cc5ccc6c(c5)OCO6)CC4)ncnc3c12,-1.78,0.59,2.1*,/
SMILES,M1 antagonist,M1 agonist,PLAP activator,Cav3 T inh
O=C(Cn1cnc2ccc(Cl)cc2c1=O)c1cccs1,/,/,0.8,0.0515
CC(C)CNC(=O)COC(=O)c1ccc(Cl)c(S(N)(=O)=O)c1,/,/,1,-0.017
CCOC(=O)c1cnc(Nc2nc3ccccc3o2)nc1C,/,/,2.8*,0.0919
CC(C)Cc1nc(N2CCN(C(=O)c3ccco3)CC2)c(C#N)c2c1CCC2,0.105,0.25,1.7,-7.88*
CC(=O)N1CCC(N(C(=O)Nc2ccc(C)c(C)c2)C2CCCC2)CC1,3.02*,1.49,1,0.0649
O=C1CSC(c2ccc(F)cc2)N1c1nnc(C23CC4CC(CC(C4)C2)C3)s1 (centres undefined),/,/,1,0.26
N#Cc1c(NC(=O)Cn2cnc3ccccc3c2=O)oc(-c2ccccc2)c1-c1ccccc1,1.52,-0.86,1,-10.3*
CCOc1ccccc1OCCOc1ccccc1OC(C)C,/,/,0.8,-5.36*
O=C(Nc1ccc(-n2nncc2-c2ccco2)cc1)c1cc2ccccc2oc1=O,-0.118,0.0997,1,1.01
COc1cc(-c2ccc(NC(=O)CN3CCCCC3)c(OC)c2)ccc1NC(=O)CN1CCCCC1,-0.186,-0.486,/,/
c1ccc2nc3c(nc2c1)c1ccccc1n3CCN1CCOCC1,-0.292,6.45*,0.9,-0.0301
CCc1ccc(C(C(=O)NCc2ccc(OC)cc2)N(CCOC)C(=O)Cc2cccs2)cc1 (centres undefined),/,/,0.9,-3.52
